Assay results from PubChem BioAssay AID1159580 (chemical genetic matrix, 2015).
Several values for one entry are separate records, joined by “and”; a condition that tells them apart may be missing. Identical values can stand only once. Screen size: about 5,500 compounds; about 2,000 (36%) were called active. Not shown: some 18% with an inconclusive outcome. No stated cut-off is given here; in the data, active means normalized growth mostly below about 0.91 (no sharp cut-off); inconclusive means no clear call, values can overlap the other calls; inactive means mostly above about 0.92. The list shows a part of the results.

Assay: chemical genetic growth profiling, strain panel (AID 1159580);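 further: tested at 20 µM; growth read once vehicle control cultures reached saturation at 30 °C; 1 = growth at the plate median or of vehicle wells; lower values mean less growth of the strain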
Settings: S. cerevisiae deletion strains, growth OD

Measured: normalized growth

CC(CN1c2ccccc2Sc2ccccc21)N(C)C (configuration not stated)
active: locus YAL021C, strain ccr4, hits give low values 0.902 | locus YAL026C, strain drs2, hits give low values 0.721 | locus YDR101C, strain arx1, hits give low values 0.914 | locus YDR137W, strain rgp1, hits give low values 1.25 [resistant] | locus YER015W, strain faa2, hits give low values 0.901 | locus YER155C, strain BEM2 (second series), hits give low values 0.816 | locus YFR010W, strain ubp6, hits give low values 0.88 | locus YGL240W, strain doc1, hits give low values 0.864 | locus YJL166W, strain qcr8, hits give low values 0.896
inactive: locus YAL030W, strain snc1, hits give low values 0.973 | locus YAL040C, strain CLN3, hits give low values 0.985 | locus YBL061C, strain skt5, hits give low values 0.924 | locus YBR009C, strain hhf1, hits give low values 0.954 | locus YBR021W, strain FUR4, hits give low values 0.938 | locus YBR023C, strain chs3, hits give low values 0.927 | locus YBR171W, strain sec66, hits give low values 0.988 | locus YBR229C, strain ROT2, hits give low values 0.95 | locus YBR231C, strain swc5, hits give low values 0.95 | locus YBR279W, strain paf1, hits give low values 0.966 | locus YCL011C, strain gbp2, hits give low values 0.981 | locus YCL016C, strain dcc1, hits give low values 0.975 | locus YCL061C, strain MRC1 (second series), hits give low values 0.998 | locus YCL069W, strain vba3, hits give low values 0.938 | locus YCR088W, strain abp1, hits give low values 0.988 | locus YDL005C, strain med2, hits give low values 1 | locus YDL035C, strain GPR1, hits give low values 0.966 | locus YDL040C, strain nat1, hits give low values 0.982 | locus YDL074C, strain BRE1, hits give low values 0.906 | locus YDL101C, strain DUN1, hits give low values 0.944 | locus YDL134C, strain PPH21, hits give low values 0.979 | locus YDL185W, strain tfp1, hits give low values 0.978 | locus YDL192W, strain arf1, hits give low values 0.982 | locus YDR001C, strain nth1, hits give low values 0.983 | locus YDR069C, strain doa4, hits give low values 0.946 | locus YDR150W, strain NUM1, hits give low values 0.99 | locus YDR159W, strain sac3, hits give low values 0.968 | locus YDR162C, strain NBP2, hits give low values 0.982 | locus YDR195W, strain ref2 1.14 | locus YDR297W, strain sur2, hits give low values 0.937 | locus YDR318W, strain mcm21, hits give low values 0.95 | locus YDR334W, strain swr1, hits give low values 0.985 | locus YDR335W, strain msn5, hits give low values 0.94 | locus YDR363W, strain ESC2, hits give low values 0.993 | locus YDR388W, hits give low values 0.977 | locus YDR392W, strain spt3, hits give low values 1.07 | locus YDR502C, strain sam2, hits give low values 0.948 | locus YEL003W, strain gim4, hits give low values 0.926 | locus YEL037C, strain rad23, hits give low values 0.972 | locus YEL061C, strain CIN8 (second series), hits give low values 0.975 | locus YEL061C, strain CIN8, hits give low values 0.977 | locus YER002W, strain NOP16, hits give low values 0.978 | locus YER016W, strain bim1, hits give low values 0.988 | locus YER110C, hits give low values 0.971 | locus YER111C, strain swi4, hits give low values 0.98 | locus YER155C, strain BEM2, hits give low values 0.987 | locus YER167W, strain BCK2, hits give low values 0.986 | locus YGL078C, strain dbp3, hits give low values 0.972 | locus YGL086W, strain mad1, hits give low values 0.936 | locus YGL167C, strain pmr1, hits give low values 0.987 | locus YGL173C, strain kem1, hits give low values 0.926 | locus YGL227W, strain vid30, hits give low values 0.974 | locus YGL248W, strain PDE1, hits give low values 0.945 | locus YGL253W, strain hxk2, hits give low values 0.963 | locus YGR135W, strain pre9, hits give low values 1 | locus YGR229C, strain SMI1, hits give low values 0.954 and 0.981 | locus YGR252W, strain gcn5, hits give low values 0.815 | locus YHR013C, strain ard1, hits give low values 1.01 | locus YHR027C, strain rpn1, hits give low values 0.927 | locus YHR030C, strain SLT2, hits give low values 0.99 and 1.04 | locus YHR079C, strain IRE1 (second series), hits give low values 0.957 | locus YHR079C, strain IRE1, hits give low values 1.07 | locus YHR094C, strain hxt1, hits give low values 0.974 | locus YHR129C, strain ARP1, hits give low values 0.985 | locus YHR142W, strain chs7, hits give low values 0.879 | locus YHR200W, strain rpn10, hits give low values 0.966 | locus YIL066C, strain RNR3, hits give low values 0.917 | locus YIL073C, strain SPO22, hits give low values 0.968 | locus YIL125W, strain kgd1, hits give low values 0.963 | locus YIR030C, strain dcg1, hits give low values 0.98 | locus YJL092W, strain hpr5, hits give low values 0.949 | locus YJL095W, strain BCK1 (second series), hits give low values 0.96 | locus YJL095W, strain BCK1, hits give low values 0.906 and 1.01 | locus YJL115W, strain asf1, hits give low values 0.974 | locus YJL129C, strain trk1, hits give low values 1.02 | locus YJL134W, strain LCB3, hits give low values 0.984 | locus YJL154C, strain vps35, hits give low values 0.973 | locus YJL164C, strain tpk1, hits give low values 0.964 | locus YJL168C, strain set2, hits give low values 0.983 | locus YJL187C, strain SWE1 (second series), hits give low values 0.894 | locus YJR043C, strain POL32, hits give low values 0.968 | locus YJR066W, strain TOR1, hits give low values 0.972 | locus YJR075W, strain HOC1, hits give low values 0.981 and 1.01
